Measured values taken from the supplement of paper PMC10981050.
Where “and” joins values, the source holds several entries; their conditions need not be identical. Equal entries are not always repeated. Structures can show the parent of a compound that is named as a salt.

Tests used:
Test in all cases: cell viability relative to vehicle control; higher = less cytotoxic
Details in all cases: 10 µM
K562 = system: K562
How it was run: (§1)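 Mutant clones made by CRISPR editing and their isogenic wild-type counterparts, from four leukaemia lines, were exposed to a single 10 µM dose of each library compound for 48 h. The supernatant was then removed and CellTiter-Glo luminescence was read. Viability was reported as percent of the on-plate vehicle control.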

MARIMO = system: MARIMO
How it was run: as §1

MOLM14 = system: MOLM14
How it was run: as §1

OCI-AML2 = system: OCI-AML2
How it was run: as §1

SMILES | cell viability (K562; SRSF2 genotype: SRSF2 P95H/wt) | cell viability (K562; SRSF2 genotype: SRSF2 wt/wt) | cell viability (MARIMO; SRSF2 genotype: SRSF2 P95H/wt) | cell viability (MARIMO; SRSF2 genotype: SRSF2 wt/wt) | cell viability (MOLM14; SRSF2 genotype: SRSF2 P95H/wt) | cell viability (MOLM14; SRSF2 genotype: SRSF2 wt/wt) | cell viability (OCI-AML2; SRSF2 genotype: P95H/wt) | cell viability (OCI-AML2; SRSF2 genotype: wt/wt)
CC[C@@H](N)CNc1ccnc(-c2cc(-c3cnn(C)c3)ccc2O)n1 | 5.05% and 8.35% | 7.08% | 2.69% | 1.1% | 0.8% | 0.44% | 1.45% | 10.8%
CCOC(=O)[C@H](CCc1ccccc1)N[C@@H](C)C(=O)N1Cc2ccccc2C[C@H]1C(=O)O [Quinapril hydrochloride (Accupril)] | 97.3% and 108% | 106% | 102% | 106% | 104% | 103% | 107% | 104%
CC1(C)O[C@@H]2C[C@H]3[C@@H]4C[C@H](F)C5=CC(=O)C=C[C@]5(C)[C@@]4(F)[C@@H](O)C[C@]3(C)[C@]2(C(=O)CO)O1 [Fluocinolone acetonide (Flucort-N)] | 95% and 96% | 92.6% | 98.3% | 104% | 95.6% | 91.6% | 100% | 109%
CCOCCn1c(N2CCCN(C)CC2)nc2ccccc21 [Emedastine] | 100% and 96.7% | 101% | 101% | 107% | 102% | 107% | 114% | 104%
O=C(NC1CCOCC1)c1ccc(-c2cc(-c3c[nH]nc3-c3ccccn3)ccn2)cc1 | 88.3% and 99.8% | 93% | 102% | 110% | 103% | 103% | 101% | 101%
CNC(=O)c1ccc2cc([C@@]3(O)CCn4cncc43)ccc2c1 [TAK-700 (Orteronel)] | 107% and 98.8% | 97.3% | 93.2% | 105% | 101% | 100% | 95.6% | 104%
O=C(O)c1ccc(C=C2SC(=S)N(c3cccc(C(F)(F)F)c3)C2=O)cc1 | 94.1% and 97.2% | 95.1% | 94.3% | 105% | 90.2% | 99.7% | 95.5% | 97.9%
O=C(c1ccc(C(=O)N2CCC(N3CCCC3)CC2)c(Nc2ccccc2)c1)N1CCC(N2CCCC2)CC1 | 94.7% and 87.5% | 84.1% | 81.1% | 92.7% | 89% | 89.4% | 93.8% | 89.4%
C[C@H]1c2cccc(O)c2C(O)=C2C(=O)[C@]3(O)C(O)=C(C(N)=O)C(=O)[C@@H](N(C)C)[C@@H]3[C@@H](O)[C@@H]21 [Doxycycline] | 82.7% and 74.8% | 79.9% | 91.8% | 91.3% | 102% | 99.5% | 88.2% | 96.2%
C[C@@H]1O[C@@H](O[C@H]2[C@H](O[C@H]3CC[C@@]4(C)[C@@H](CC[C@]5(C)[C@@H]4CC=C4[C@@H]6CC(C)(C)CC[C@]6(C(=O)O[C@@H]6O[C@H](CO[C@@H]7O[C@H](CO)[C@@H](O)[C@H](O)[C@H]7O)[C@@H](O)[C@H](O)[C@H]6O)CC[C@]45C)[C@]3(C)CO)OC[C@H](O)[C@@H]2O)[C@H](O)[C@H](O[C@@H]2O[C@H](CO)[C@@H](O[C@@H]3O[C@H](CO)[C@@H](O)[C@H](O)[C@H]3O)[C@H](O)[C@H]2O)[C@H]1O [Macranthoidin B] | 86.7% and 84.6% | 85% | 83.6% | 94.2% | 86% | 86.6% | 91.4% | 86%
Cc1nc(N(C)C(=O)Cc2ccc(-c3ccccn3)cc2)sc1S(N)(=O)=O [Pritelivir (BAY 57-1293)] | 99.6% and 99.5% | 92.1% | 103% | 112% | 108% | 103% | 98.5% | 95.7%
Cc1c(C(=O)Nc2ccc(Oc3ccnc4[nH]cc(-c5ccccc5)c34)c(F)c2)c(=O)n(-c2ccc(F)cc2)n1C | 75.3% and 86.8% | 76.8% | 84.7% | 88.2% | 8.77% | 13.1% | 24.8% | 35.5%
C=C1C(=O)O[C@H]2[C@H]1CCC(C)=C1CC[C@@](C)(O)[C@@H]12 [Micheliolide] | 28.9% and 41.7% | 64.4% | 15.9% | 19.8% | 7.9% | 7.02% | 5.22% | 11.1%
Cc1c(O)c(=O)ccn1C [Deferiprone] | 96.7% and 92.2% | 93.6% | 90.6% | 102% | 87% | 93.9% | 90.5% | 96.3%
O=C(/C=C\n1cnc(-c2cc(C(F)(F)F)cc(C(F)(F)F)c2)n1)NNc1cnccn1 [Selinexor (KPT-330)] | 8.08% and 19.9% | 13.9% | 22.6% | 22.3% | 2.17% | 1.26% | 6.48% | 11.4%
C[C@@H]1CC[C@@]2(OC1)O[C@H]1C[C@H]3[C@@H]4CC=C5C[C@@H](O)C[C@@H](O)[C@]5(C)[C@H]4CC[C@]3(C)[C@H]1[C@@H]2C [Ruscogenin] | 96.3% and 102% | 98% | 98.9% | 103% | 103% | 110% | 89.2% | 94.3%
Cc1nc2ccc(NC(=O)Nc3ccnc4cccnc34)cc2o1 | 99.3% and 105% | 98.3% | 96.4% | 89.9% | 104% | 107% | 88.2% | 96.4%
Cc1c(Cn2c(C)nc3c(C(=O)O)cc(N4CCOCC4)cc32)cccc1C(F)(F)F | 104% and 97.4% | 108% | 105% | 105% | 83.2% | 89.7% | 92.7% | 95.2%
O=P(O)(O)C(O)(Cc1cccnc1)P(=O)(O)O [Risedronate sodium] | 95.3% and 102% | 91.4% | 88.9% | 102% | 91.8% | 101% | 93.7% | 98.3%
COC(=O)Nc1nc2cc(C(=O)c3ccc(F)cc3)ccc2[nH]1 [Flubendazole (Flutelmium)] | 18.9% and 30.8% | 27.6% | 9.3% | 12% | 8.51% | 43.1% | 6.97% | 11%
CCOc1cn(-c2ccc(F)cc2C)nc1C(=O)Nc1ccc(Oc2ccnc3cc(OC)c(OC)cc23)c(F)c1 | 23.1% and 45.6% | 25.2% | 89.3% | 90.4% | 24.9% | 19.6% | 48.1% | 52.9%
